Laboratory results published in the supplement of paper PMC10849652.
About 8,800 targets were measured; listed, in parts, are those with a hit and a random draw of the rest. About 0.5% of all pairs of compound and target were hits. A number with no mark means an inactive call.

Assays:
Assay in all cases: log2 fold change, soluble protein after heating vs DMSO (PISA); higher = thermal stabilisation; K562 lysate, 10 uM; active = over 0.2 and 3.5 SD of the protein, either way, in both replicates (recomputed)
erlotinib = compound: C#Cc1cccc(Nc2ncnc3cc(OCCOC)c(OCCOC)cc23)c1 [erlotinib]
In short: (§1)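 Log-two fold change in thermal stability relative to solvent controls is reported from duplicates. For each sample, crude K562 extract from dounce-homogenised pellets in PBS pH 7.4 with 1 mM MgCl2, at 1 mg/mL protein, was treated with 10 μM compound for 30 min. Aliquots heated for 3 min across 48°C-58°C were pooled, brought to 0.5% NP-40 at 4°C and cleared at 21,000xg for 90 min. The supernatant was quantified by TMTpro 16plex LC-MS/MS with channel sums equalised.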

[1] = compound: C/C(=N\NC(=O)C1=CC(=CC=C1)S(=O)(=O)N2CCOCC2)/C3=C(C=CC(=C3)Cl)O
In short: as §1

[2] = compound: C1=CC(=CC=C1C2=NC3=C(N2)C=C(C=C3)C(=O)N)OC4=CC=C(C=C4)Cl
In short: as §1

[3] = compound: C1=CC2=C(C=CC(=C2)/C=C\3/C(=O)NC(=NCC4=CC=CS4)S3)N=C1
In short: as §1

[4] = compound: C1=CC2=NC=CN=C2C=C1/C=C/3\C(=O)NC(=O)S3
In short: as §1

[5] = compound: C1=CC=C(C=C1)C2=NC(=C(N2)C3=CC=NC=C3)C4=CC(=C(C=C4)Cl)O
In short: as §1

[6] = compound: C1=CC=C2C(=C1)C3=NNC4=CC=CC(=C43)C2=O
In short: as §1

[7] = compound: C1CCN(C1)C(=O)NC2=CC=CC(=C2)NC3=NC=C(C(=N3)NCCC4=CN=CN4)Br
In short: as §1

[8] = compound: C1CN(CCC1(CC2=CC=C(C=C2)Cl)N)C3=NC=NC4=C3C=CN4
In short: as §1

IRAK-1-4 Inhibitor I = compound: C1COCCN1CCN2C3=CC=CC=C3N=C2NC(=O)C4=CC(=CC=C4)[N+](=O)[O-] [IRAK-1-4 Inhibitor I]
In short: as §1

ibrutinib = compound: C=CC(=O)N1CCC[C@@H](n2nc(-c3ccc(Oc4ccccc4)cc3)c3c(N)ncnc32)C1 [ibrutinib]
In short: as §1

[9] = compound: CC(=O)c1cnc2ccc(-c3cc(Cl)c(O)c(Cl)c3)nc2c1N[C@H]1CC[C@H](CN(C)C)CC1
In short: as §1

ralimetinib = compound: CC(C)(C)Cn1c(N)nc2ccc(-c3[nH]c(C(C)(C)C)nc3-c3ccc(F)cc3)nc21 [ralimetinib]
In short: as §1

[10] = compound: CC(C)(O)CC(=O)NCCn1ccc2ncnc(Nc3ccc(Oc4cccc(C(F)(F)F)c4)c(Cl)c3)c21
In short: as §1

[11] = compound: CC(C)C1=C2N=C(C=C(N2N=C1)NCC3=CC=CC=C3)NCCCCCCN
In short: as §1

[12] = compound: CC1=C(C2=C(C=C1)C(=O)C3=CC=CC=C3N2CCCN)C
In short: as §1

[13] = compound: CC1=C(C=C(C=C1)NC(=O)C2=CC(=CC=C2)N(C)C)NC(=O)C3=CC=C(C=C3)O
In short: as §1

[14] = compound: CC1=CC=C(C=C1)SC2=C3C=C(SC3=CN=C2)C(=O)N
In short: as §1

[15] = compound: CC1=C(C(CC(=O)N1)C2=CC=C(C=C2)C(F)(F)F)C(=O)NC3=C(C=C4C(=C3)C=NN4)F
In short: as §1

[16] = compound: CC1=C(C=C(C=C1)NC(=O)C2=CC(=CC=C2)C(C)(C)C#N)NC3=CC4=C(C=C3)N=CN(C4=O)C
In short: as §1

UniProt Q9H6S3, sequence (Q9H6S3 whole entry, looked up): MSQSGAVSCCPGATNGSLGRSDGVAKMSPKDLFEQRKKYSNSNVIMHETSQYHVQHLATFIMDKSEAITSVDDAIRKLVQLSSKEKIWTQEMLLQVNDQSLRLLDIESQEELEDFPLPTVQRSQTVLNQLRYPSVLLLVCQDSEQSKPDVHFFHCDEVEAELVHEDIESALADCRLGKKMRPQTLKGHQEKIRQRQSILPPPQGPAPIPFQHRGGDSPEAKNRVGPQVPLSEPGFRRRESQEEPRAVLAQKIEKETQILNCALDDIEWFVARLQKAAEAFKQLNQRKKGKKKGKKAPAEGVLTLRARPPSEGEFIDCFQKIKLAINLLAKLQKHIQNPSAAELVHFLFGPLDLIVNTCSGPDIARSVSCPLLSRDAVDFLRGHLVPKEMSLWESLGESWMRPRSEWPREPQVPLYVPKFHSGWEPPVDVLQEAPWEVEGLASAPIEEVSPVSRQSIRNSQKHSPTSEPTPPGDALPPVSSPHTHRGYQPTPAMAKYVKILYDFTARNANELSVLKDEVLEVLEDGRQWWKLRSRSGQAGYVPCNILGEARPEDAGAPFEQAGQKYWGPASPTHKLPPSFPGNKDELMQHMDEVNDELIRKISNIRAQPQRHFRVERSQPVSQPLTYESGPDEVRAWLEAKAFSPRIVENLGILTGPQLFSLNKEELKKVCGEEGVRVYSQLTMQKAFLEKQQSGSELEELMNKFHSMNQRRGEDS
UniProt Q6PIW4, sequence (Q6PIW4 whole entry, looked up): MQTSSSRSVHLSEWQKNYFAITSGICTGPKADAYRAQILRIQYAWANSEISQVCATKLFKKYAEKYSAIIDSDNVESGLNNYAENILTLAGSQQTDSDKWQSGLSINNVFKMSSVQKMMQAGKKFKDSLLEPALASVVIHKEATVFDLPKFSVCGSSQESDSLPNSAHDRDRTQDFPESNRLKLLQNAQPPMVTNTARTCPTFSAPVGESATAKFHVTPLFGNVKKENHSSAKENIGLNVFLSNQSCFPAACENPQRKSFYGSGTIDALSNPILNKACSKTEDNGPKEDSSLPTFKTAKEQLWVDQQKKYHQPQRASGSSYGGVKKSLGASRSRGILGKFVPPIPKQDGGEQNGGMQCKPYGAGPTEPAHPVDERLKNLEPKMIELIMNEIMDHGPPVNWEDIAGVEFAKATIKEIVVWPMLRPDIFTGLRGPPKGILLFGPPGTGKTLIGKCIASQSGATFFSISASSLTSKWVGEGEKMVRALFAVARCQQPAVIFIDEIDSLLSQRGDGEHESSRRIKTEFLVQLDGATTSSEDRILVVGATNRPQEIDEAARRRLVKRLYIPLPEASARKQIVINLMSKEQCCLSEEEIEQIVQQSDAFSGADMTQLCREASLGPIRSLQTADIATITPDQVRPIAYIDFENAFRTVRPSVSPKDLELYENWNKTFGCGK
UniProt Q9H790, sequence (Q9H790 whole entry, looked up): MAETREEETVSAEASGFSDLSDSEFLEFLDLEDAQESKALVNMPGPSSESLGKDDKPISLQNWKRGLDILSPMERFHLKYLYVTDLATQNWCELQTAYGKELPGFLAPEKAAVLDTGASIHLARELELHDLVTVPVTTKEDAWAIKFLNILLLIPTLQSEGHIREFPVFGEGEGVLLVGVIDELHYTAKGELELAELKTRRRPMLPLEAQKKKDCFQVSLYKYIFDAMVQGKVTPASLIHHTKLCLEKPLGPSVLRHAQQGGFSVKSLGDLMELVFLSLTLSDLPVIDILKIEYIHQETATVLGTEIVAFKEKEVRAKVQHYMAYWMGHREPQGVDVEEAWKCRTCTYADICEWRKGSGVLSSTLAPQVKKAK
UniProt Q9Y2H6, sequence (Q9Y2H6 whole entry, looked up): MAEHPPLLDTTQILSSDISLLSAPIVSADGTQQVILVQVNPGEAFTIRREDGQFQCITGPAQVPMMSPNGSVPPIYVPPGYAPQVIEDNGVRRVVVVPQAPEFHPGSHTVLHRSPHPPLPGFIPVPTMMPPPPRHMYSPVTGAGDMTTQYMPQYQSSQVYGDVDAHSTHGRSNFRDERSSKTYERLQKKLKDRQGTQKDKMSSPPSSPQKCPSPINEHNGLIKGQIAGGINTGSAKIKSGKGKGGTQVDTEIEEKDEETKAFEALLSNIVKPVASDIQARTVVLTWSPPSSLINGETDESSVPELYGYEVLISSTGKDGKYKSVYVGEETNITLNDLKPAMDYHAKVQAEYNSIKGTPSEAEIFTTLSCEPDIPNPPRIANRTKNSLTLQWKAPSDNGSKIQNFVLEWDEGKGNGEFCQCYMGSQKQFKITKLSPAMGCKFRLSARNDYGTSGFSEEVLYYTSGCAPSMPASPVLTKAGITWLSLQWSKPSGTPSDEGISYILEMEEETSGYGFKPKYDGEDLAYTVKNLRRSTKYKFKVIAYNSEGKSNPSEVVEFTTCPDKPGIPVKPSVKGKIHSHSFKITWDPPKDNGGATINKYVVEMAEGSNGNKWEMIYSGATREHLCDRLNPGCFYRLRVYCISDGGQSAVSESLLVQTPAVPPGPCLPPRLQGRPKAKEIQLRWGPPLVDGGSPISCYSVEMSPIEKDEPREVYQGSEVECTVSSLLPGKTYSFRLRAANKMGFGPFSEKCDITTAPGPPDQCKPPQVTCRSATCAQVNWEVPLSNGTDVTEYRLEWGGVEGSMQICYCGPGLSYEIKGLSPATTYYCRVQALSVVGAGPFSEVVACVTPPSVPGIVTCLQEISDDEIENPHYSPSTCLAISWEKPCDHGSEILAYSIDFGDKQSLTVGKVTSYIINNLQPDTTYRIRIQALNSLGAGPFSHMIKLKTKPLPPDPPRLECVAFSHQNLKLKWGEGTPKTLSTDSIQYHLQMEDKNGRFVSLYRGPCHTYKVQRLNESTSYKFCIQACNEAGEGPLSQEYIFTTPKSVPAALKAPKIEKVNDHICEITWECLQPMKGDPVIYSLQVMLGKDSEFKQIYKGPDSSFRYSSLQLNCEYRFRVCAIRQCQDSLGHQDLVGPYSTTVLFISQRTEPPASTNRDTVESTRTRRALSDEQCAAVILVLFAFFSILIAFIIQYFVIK
UniProt O94905, sequence (O94905 whole entry, looked up): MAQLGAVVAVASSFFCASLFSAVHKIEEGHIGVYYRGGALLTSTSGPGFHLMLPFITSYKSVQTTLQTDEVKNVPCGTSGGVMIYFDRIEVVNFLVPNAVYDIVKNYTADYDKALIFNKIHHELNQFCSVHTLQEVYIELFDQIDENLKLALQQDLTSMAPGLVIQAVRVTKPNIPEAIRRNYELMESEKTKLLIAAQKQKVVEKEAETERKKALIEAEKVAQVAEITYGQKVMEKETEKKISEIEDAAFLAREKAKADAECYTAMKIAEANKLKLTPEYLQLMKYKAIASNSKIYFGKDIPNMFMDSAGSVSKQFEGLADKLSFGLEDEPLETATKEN
UniProt Q9NZJ0, sequence (Q9NZJ0 whole entry, looked up): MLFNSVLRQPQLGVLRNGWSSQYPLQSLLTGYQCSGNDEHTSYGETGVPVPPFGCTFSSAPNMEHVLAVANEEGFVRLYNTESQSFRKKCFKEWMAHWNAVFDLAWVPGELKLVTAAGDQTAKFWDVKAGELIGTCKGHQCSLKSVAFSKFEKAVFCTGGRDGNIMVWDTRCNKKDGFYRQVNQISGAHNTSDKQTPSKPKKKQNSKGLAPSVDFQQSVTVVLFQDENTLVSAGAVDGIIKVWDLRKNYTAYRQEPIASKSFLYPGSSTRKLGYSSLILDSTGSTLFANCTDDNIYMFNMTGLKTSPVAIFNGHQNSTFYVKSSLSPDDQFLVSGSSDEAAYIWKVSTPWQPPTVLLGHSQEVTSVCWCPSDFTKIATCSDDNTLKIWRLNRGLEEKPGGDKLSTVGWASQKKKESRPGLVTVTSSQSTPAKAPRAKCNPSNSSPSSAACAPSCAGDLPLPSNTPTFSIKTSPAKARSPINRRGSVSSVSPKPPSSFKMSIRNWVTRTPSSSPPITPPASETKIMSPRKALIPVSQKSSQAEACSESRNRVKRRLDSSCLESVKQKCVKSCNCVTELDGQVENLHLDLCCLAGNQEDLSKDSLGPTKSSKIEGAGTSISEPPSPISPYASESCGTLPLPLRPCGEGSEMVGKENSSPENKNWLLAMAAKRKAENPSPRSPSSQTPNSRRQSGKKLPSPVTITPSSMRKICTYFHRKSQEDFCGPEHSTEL
UniProt Q96G46, sequence (Q96G46 whole entry, looked up): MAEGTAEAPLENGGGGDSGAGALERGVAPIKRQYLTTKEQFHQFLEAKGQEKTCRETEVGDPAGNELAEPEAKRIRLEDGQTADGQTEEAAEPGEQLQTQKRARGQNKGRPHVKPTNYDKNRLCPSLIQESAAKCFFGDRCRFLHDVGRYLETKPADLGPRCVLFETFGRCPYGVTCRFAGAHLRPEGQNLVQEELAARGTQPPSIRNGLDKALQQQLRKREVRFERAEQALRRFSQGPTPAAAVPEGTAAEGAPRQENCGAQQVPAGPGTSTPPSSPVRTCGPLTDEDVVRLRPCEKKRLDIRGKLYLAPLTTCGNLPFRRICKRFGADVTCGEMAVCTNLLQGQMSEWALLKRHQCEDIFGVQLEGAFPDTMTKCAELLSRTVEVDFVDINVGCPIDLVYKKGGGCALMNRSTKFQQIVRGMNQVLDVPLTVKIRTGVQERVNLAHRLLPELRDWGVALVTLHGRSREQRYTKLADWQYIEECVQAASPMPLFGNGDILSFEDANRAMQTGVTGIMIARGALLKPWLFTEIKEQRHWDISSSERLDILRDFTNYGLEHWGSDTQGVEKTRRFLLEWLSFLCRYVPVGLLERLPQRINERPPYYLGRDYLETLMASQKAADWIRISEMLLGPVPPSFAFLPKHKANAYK
UniProt Q9NZC3, sequence (Q9NZC3 whole entry, looked up): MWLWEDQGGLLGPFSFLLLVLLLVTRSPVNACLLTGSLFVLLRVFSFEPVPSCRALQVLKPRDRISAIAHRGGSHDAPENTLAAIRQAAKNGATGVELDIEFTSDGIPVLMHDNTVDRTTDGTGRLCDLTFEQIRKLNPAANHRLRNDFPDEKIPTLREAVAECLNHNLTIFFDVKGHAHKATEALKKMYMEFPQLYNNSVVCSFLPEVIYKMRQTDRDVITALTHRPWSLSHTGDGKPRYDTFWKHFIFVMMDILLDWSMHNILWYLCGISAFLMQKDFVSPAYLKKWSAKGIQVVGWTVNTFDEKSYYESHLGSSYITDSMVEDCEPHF

Target	log2 fold change (erlotinib)	log2 fold change [1]	log2 fold change [2]	log2 fold change [3]	log2 fold change [4]	log2 fold change [5]	log2 fold change [6]	log2 fold change [7]	log2 fold change [8]	log2 fold change (IRAK-1-4 Inhibitor I)	log2 fold change (ibrutinib)	log2 fold change [9]	log2 fold change (ralimetinib)	log2 fold change [10]	log2 fold change [11]	log2 fold change [12]	log2 fold change [13]	log2 fold change [14]	log2 fold change [15]	log2 fold change [16]
FLT4 (UniProt P35916)	0.047	0.036	0.038	0.039	0.075	0.046	0.044	-0.097	0.087	-0.029	0.062	0.064	0.012	-0.005	-0.057	0.038	-0.019	0.005	–	–
FAU (UniProt E9PR30)	-0.026	-1.8	-0.059	-0.048	0.016	-0.016	0	0.011	-0.021	0.053	-0.018	0.012	-0.01	-0.018	-0.122	-0.015	-0.003	0.027	-0.034	0.029
DUS3L (UniProt Q96G46)	-0.009	-0.001	0.048	0.059	0.013	0.032	-0.013	-0.012	-0.007	0.017	0.012	-0.003	0.023	-0.034	-0.007	-0.007	0.001	-0.003	0.004	0.014
FIGNL1 (UniProt Q6PIW4)	-0.008	-0.019	-0.025	0.005	-0.011	-0.005	-0.015	0.035	0.006	0.008	0	0.063	0.04	0.022	-0.006	0.008	0.02	0.037	-0.067	-0.002
ESRRA (UniProt P11474)	0.065	0.171	-0.037	0.06	-0.131	-0.033	-0.112	-0.018	0.2	0.029	-0.408 (active)	0.045	0.043	-0.023	0	-0.075	-0.009	0.089	-0.007	0.067
GAA (UniProt P10253)	0.077	0.046	0.054	-0.041	-0.005	0.006	-0.208	0.007	0.092	0.025	0.013	-0.011	0.054	-0.133	0.009	–	0.036	-0.084	0.142	0.028
ERLIN2 (UniProt O94905)	-0.028	0.051	-0.1	-0.002	-0.047	-0.019	-0.031	-0.039	0.006	-0.013	0.033	-0.028	0.026	-0.023	-0.023	-0.031	0.066	-0.014	-0.012	-0.016
FAT2 (UniProt Q9NYQ8)	0.215	-0.092	-0.311	0.038	-0.076	-0.135	-0.147	-0.007	0.01	-0.016	0.01	0.057	-0.156	-0.123	-0.314	–	0.038	-0.023	-0.019	0.166
EIF2B4 (UniProt Q9UI10)	0.066	-0.063	-0.027	-0.178	-0.02	-0.121	0.105	-0.009	0.07	0.118	-0.01	0.05	-0.033	-0.062	0.013	-0.109	0.005	-0.038	0.009	-0.044
FNDC3A (UniProt Q9Y2H6)	0.198	–	0.024	–	–	-0.112	–	–	–	0.04	–	–	0.118	-0.207	-0.093	–	0.113	–	0.31	0.027
GDE1 (UniProt Q9NZC3)	0.042	–	0.02	–	-0.032	0.097	–	0.05	0.027	-0.01	-0.047	-0.017	0.067	0.026	0.025	-0.038	-0.122	-0.014	–	-0.036
DST isoform 3 (UniProt Q03001)	0.005	–	0.181	–	-0.085	–	–	-0.034	-0.043	–	0.005	–	–	–	-0.01	–	–	–	–	–
DTL (UniProt Q9NZJ0)	0.106	-0.053	0.012	0.067	-0.029	-0.002	-0.072	–	–	0.006	0.012	–	0.037	-0.024	-0.05	-0.104	-0.037	–	0.041	0.071
EPN2 (UniProt I3L356)	–	–	–	–	-0.143	–	–	–	–	–	0.105	-0.021	–	–	–	–	–	0.097	0.102	–
EWSR1 (UniProt H7BY36)	–	-0.711	–	-0.346	0.111	-0.208	-0.428	-0.011	-0.035	-0.074	-0.288	–	-0.073	-0.052	–	-0.126	0.39	–	–	0.071
EPS8L2 (UniProt Q9H6S3)	0.082	–	0.009	–	0.037	0.133	–	-0.108	0.055	-0.086	-0.041	-0.026	-0.028	-0.021	0.002	-0.002	-0.084	0.015	0.031	-0.054
EPB41, A0A2R8Y783	–	-0.136	–	0.09	-0.058	–	0.017	-0.001	0.346	–	0.196	0.093	–	–	–	0.057	–	0.034	–	–
EXO5 (UniProt Q9H790)	0.279	–	0.012	–	-0.226	0.085	–	–	–	-0.028	0.111	–	0.018	-0.126	-0.025	–	-0.067	–	–	0.217
GAPVD1 (UniProt Q14C86)	–	–	–	–	-0.016	–	–	–	–	–	0.086	0.317	–	–	–	–	–	-0.666	–	–
FAM204A (UniProt Q9H8W3)	-0.021	-0.018	-0.014	0.11	–	0.018	-0.008	–	–	0.01	–	–	-0.12	0.061	-0.117	–	-0.002	–	–	0.174
GBA2 (UniProt Q9HCG7)	-0.088	–	0.063	–	0.035	-0.055	–	0.007	0.041	0.01	-0.071	-0.046	0.082	-0.097	0.042	0.077	0.08	0.021	-0.037	0.004
